Laboratory results from PubChem BioAssay.
The source made the active and inactive calls.

Key:
[1] = optical density shifts of acrAB sulA E. coli – strain DRC41, OD650, 48 h, E. coli filamentation inducer project, primary screen (AID 1152); conditions: higher = more signal, called active from +8 up or from −8 down;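 also: E. coli MC1000 strain DRC41 lacking acrAB efflux pump and sulA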
[2] = probe aLefty1 binding on compound microarray – biochemical, small-molecule microarray, 635/667 nm fluorescence, primary screen (AID 1153); conditions: higher = more signal;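 also: score merges spot fluorescence with signal-to-noise ratio from the scanned slide images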
[3] = plasmodial surface anion channel blockers, osmotic lysis – cell-based, P. falciparum Indochina, OD700, 1 h, primary screen (AID 1154); conditions: P. falciparum Indochina infected RBC osmotic lysis, higher = more signal, called active from +8 up or from −8 down
[4] = plasmodial surface anion channel blockers, osmotic lysis – cell-based, P. falciparum Indochina, OD700, 2 h, primary screen (AID 1155);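 also: lysis reports solute entry through the parasite surface anion channel PSAC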; conditions: P. falciparum Indochina infected erythrocytes, higher = more signal, called active from +8 up or from −8 down
[5] = changes in parasitized red cell lysis, either direction – P. falciparum Indochina, OD700, 3 h, PSAC antagonist project, primary screen (AID 1156); conditions: P. falciparum-infected erythrocytes, osmotic lysis, higher = more signal, called active from +8 up or from −8 down
[6] = plasmodial surface anion channel blockers, osmotic lysis – cell-based, P. falciparum Indochina, OD700, 18 h, primary screen (AID 1157); conditions: P. falciparum Indochina infected erythrocytes, osmotic lysis OD700, 18 h; higher = more signal, called active from +8 up or from −8 down
[7] = S6 kinase pathway phospho-S6 level changes – cell-based, A549, cytoblot, luminescence, serum-stimulated, primary screen (AID 1158); conditions: 5 h, higher = more signal;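 also: serum-stimulated A549 lung adenocarcinoma cells; signal is phosphorylated S6 detected by cytoblot immunostaining with HRP secondary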
[8] = biological target: NADPH oxidase 2 (Homo sapiens) (UniProt P04839); experiment: compounds shifting NOX2 Amplex Red fluorescence – cell-based, HEK293-NOX2, PMA-stimulated, NOX inhibitor project, primary screen (AID 1159); conditions: 45 min, higher = more signal, called active from +8 up or from −8 down; also: test concentration not given here
[9] = biological target: NADPH oxidase 4 (Homo sapiens) (UniProt Q9NPH5); experiment: compounds shifting NOX4 Amplex Red fluorescence – cell-based, HEK293-NOX4, tetracycline-induced, NOX inhibitor project, primary screen (AID 1160); conditions: HEK293-NOX4, Amplex Red H2O2 fluorescence, 45 min; higher = more signal, called active from +8 up or from −8 down
[10] = biological target: NADPH oxidase 5 (Homo sapiens) (UniProt Q96PH1); experiment: compounds shifting NOX5 Amplex Red fluorescence – cell-based, HEK293-NOX5, NOX inhibitor project, primary screen (AID 1161); conditions: HEK293-NOX5, ionomycin, 45 min, higher = more signal
[11] = compound effects on lung adenocarcinoma cell viability – A549, calcein-AM fluorescence, 48 h, basal, profiling panel (AID 1162); conditions: higher = more signal; also: test concentration not given here
[12] = compound effects on differentiated 3T3-L1 adipocyte viability – cell-based, 3T3-L1 adipocytes, calcein-AM fluorescence, 48 h, basal, profiling panel (AID 1163); conditions: 3T3-L1 adipocytes viability, higher = more signal; also: test concentration not given here
[13] = compound effects on hepatocellular carcinoma cell viability – HepG2, calcein-AM fluorescence, 48 h, basal, profiling panel (AID 1164); conditions: higher = more signal; also: test concentration not given here
[14] = compound effects on multiple myeloma cell viability – MM1S, calcein-AM fluorescence, 48 h, basal, profiling panel (AID 1165); conditions: higher = more signal; also: test concentration not given here
[15] = calcein-AM signal in unstimulated myeloma cells – cell-based, calcein-AM fluorescence, 48 h, PK04 Diversity Set, profiling panel (AID 1166); conditions: RPMI8226 myeloma viability, higher = more signal;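 also: cells grown under basal conditions without added stimulus; test concentration not given here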
[16] = JC-1 mitochondrial signal, unstimulated HepG2 cells – cell-based, JC-1 fluorescence, 24 h, 100 nL compound, profiling panel (AID 1167); conditions: HepG2 mitochondrial potential, higher = more signal; also: test concentration not given here
[17] = JC-1 mitochondrial signal, unstimulated adipocytes – cell-based, JC-1 fluorescence, 3T3-L1 adipocytes, 24 h, 100 nL compound, profiling panel (AID 1168); conditions: JC-1 mitochondrial fluorescence, higher = more signal, called active from +8 up or from −8 down; also: test concentration not given here
[18] = JC-1 mitochondrial signal, unstimulated myeloma cells – cell-based, JC-1 fluorescence, RPMI8226, 24 h, 100 nL compound, profiling panel (AID 1169); conditions: JC-1 mitochondrial potential fluorescence, higher = more signal; also: test concentration not given here
[19] = JC-1 mitochondrial signal, unstimulated MM1S myeloma – cell-based, JC-1 fluorescence, 24 h, 100 nL compound, profiling panel (AID 1170); conditions: MM1S mitochondrial potential, higher = more signal; also: test concentration not given here
[20] = resazurin metabolic signal in A549 cells – cell-based, resazurin fluorescence, 24 h, PK04 Diversity Set, profiling panel (AID 1171); conditions: A549 viability, higher = more signal, called active from +8 up or from −8 down; also: test concentration not given here

NADPH oxidase 4 (Homo sapiens), sequence (Q9NPH5 whole entry, looked up): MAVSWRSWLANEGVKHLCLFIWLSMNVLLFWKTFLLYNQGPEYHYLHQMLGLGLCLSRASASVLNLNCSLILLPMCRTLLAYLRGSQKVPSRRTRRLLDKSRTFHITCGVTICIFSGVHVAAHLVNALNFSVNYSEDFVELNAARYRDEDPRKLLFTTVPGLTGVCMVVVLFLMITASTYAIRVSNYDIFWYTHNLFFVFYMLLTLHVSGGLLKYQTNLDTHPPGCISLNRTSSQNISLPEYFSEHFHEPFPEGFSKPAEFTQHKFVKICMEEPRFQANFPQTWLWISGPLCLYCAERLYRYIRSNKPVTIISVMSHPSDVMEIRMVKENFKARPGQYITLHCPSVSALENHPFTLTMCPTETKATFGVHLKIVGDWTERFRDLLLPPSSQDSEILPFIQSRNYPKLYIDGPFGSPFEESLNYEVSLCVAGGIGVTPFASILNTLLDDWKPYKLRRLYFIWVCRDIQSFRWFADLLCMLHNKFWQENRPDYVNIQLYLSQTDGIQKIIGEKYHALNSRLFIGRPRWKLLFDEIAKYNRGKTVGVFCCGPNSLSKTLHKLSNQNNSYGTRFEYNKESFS
NADPH oxidase 2 (Homo sapiens), sequence (P04839 whole entry, looked up): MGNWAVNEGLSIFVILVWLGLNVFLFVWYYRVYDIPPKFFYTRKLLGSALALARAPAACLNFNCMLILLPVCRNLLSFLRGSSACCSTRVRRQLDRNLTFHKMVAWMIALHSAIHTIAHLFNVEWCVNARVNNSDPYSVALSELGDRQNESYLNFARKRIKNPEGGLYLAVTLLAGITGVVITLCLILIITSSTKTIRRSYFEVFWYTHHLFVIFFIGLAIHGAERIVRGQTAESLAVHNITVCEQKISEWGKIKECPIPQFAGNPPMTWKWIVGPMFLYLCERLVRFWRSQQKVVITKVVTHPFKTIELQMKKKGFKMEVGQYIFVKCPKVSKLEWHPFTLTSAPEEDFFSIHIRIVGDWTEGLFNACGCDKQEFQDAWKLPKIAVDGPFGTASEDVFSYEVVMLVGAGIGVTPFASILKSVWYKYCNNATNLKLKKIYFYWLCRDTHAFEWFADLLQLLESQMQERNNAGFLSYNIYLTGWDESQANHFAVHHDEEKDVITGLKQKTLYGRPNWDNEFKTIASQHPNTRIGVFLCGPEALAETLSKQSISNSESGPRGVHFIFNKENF
NADPH oxidase 5 (Homo sapiens), sequence (Q96PH1 whole entry, looked up): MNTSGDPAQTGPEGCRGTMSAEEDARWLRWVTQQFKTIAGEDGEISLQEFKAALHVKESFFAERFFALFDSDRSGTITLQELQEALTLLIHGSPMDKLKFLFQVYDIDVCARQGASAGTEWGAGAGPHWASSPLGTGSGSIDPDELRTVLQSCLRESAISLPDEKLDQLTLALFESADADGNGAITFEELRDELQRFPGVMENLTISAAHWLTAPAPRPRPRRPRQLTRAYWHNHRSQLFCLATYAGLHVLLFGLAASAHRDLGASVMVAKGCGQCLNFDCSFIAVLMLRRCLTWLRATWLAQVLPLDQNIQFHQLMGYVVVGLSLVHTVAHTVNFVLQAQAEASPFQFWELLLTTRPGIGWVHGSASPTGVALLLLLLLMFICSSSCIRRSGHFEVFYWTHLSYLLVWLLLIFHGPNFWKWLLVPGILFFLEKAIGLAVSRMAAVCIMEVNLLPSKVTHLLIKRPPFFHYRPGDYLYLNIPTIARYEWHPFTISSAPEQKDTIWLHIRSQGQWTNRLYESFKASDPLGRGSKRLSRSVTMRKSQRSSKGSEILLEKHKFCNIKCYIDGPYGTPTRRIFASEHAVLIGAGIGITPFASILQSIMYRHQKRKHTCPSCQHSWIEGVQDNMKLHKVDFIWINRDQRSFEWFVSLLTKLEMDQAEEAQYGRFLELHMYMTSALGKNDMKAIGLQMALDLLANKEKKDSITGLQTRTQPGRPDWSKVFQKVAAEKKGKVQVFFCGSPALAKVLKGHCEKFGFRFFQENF

| Structure (SMILES) | z-score [1] | composite z-score [2] | z-score [3] | z-score [4] | z-score [5] | z-score [6] | z-score [7] | z-score [8] | z-score [9] | z-score [10] | z-score [11] | z-score [12] | z-score [13] | z-score [14] | z-score [15] | z-score [16] | z-score [17] | z-score [18] | z-score [19] | z-score [20] |
| --- | --- | --- | --- | --- | --- | --- | --- | --- | --- | --- | --- | --- | --- | --- | --- | --- | --- | --- | --- | --- |
| COC(=O)C[C@H]1O[C@]2(C(=O)N(Cc3ccccc3)c3ccc(NC(C)=O)cc32)[C@@H](C)[C@@H]1[Si](C)(C)c1ccc(OC)cc1 | -0.202 (inactive) | -0.179 | 2.19 (inactive) | 0.984 (inactive) | 0.659 (inactive) | 0.304 (inactive) | 0.186 | -0.0156 (inactive) | 0.288 (inactive) | 2.89 | -0.472 | 1.73 | 0.425 | 0.0926 | -2.57 | 0.0504 | 1.73 (inactive) | -0.0063 | 0.402 | -1.62 (inactive) |
| C=CCC(OC(C)=O)[C@@H]1[C@@H](N(Cc2cccc3ccccc23)C(=O)c2ccc(C)cc2)c2cc(OCCCO)ccc2N1C(=O)Cc1ccc(OC)cc1 (stereo not given in full) | 2.7 (inactive) | -0.0482 | 0.786 (inactive) | -0.438 (inactive) | -0.632 (inactive) | -0.669 (inactive) | 1.95 | -0.993 (inactive) | 0.727 (inactive) | 0.687 | 1.77 | 1.14 | 1.97 | 0.621 | 0.943 | 1.77 | 0.696 (inactive) | 0.594 | -0.596 | 0.69 (inactive) |
| O=C1O[C@H](c2ccccc2)[C@H](c2ccccc2)N2[C@H]1[C@@H](C(=O)O)[C@]1(C(=O)Nc3ccc(C#CC4(O)CCCCCC4)cc31)[C@H]2c1ccc(OCCO)cc1 | -1.21 (inactive) | -0.031 | 1.14 (inactive) | -0.795 (inactive) | -9.96 (active) | -0.71 (inactive) | -0.424 | 2.71 (inactive) | -0.335 (inactive) | 1.25 | 0.82 | 0.287 | 0.293 | -1.99 | -0.216 | -1.82 | -1.07 (inactive) | -0.559 | -0.683 | -0.0693 (inactive) |
| COc1ccc([Si](C)(C)[C@@H]2[C@@H](CCn3cc([C@H](O)c4ccccc4)nn3)O[C@]3(C(=O)N(Cc4ccc(N5C(=O)c6cccc7cccc5c67)cc4)c4ccccc43)[C@H]2C)cc1 | 0.74 (inactive) | -0.14 | 1.23 (inactive) | -0.611 (inactive) | 0.957 (inactive) | -0.68 (inactive) | 1.11 | 0.584 (inactive) | 1.01 (inactive) | -0.539 | -0.725 | 1.91 | -0.394 | -0.709 | -1.77 | 2.05 | 0.43 (inactive) | -0.964 | 0.209 | -1.92 (inactive) |
| COc1ccc(CCNC(=O)[C@@H]2c3ccccc3C(=O)N(Cc3ccc(OC(F)(F)F)cc3)[C@H]2c2ccc(CO)cc2)cc1 | -0.989 (inactive) | -0.291 | 4.16 (inactive) | 0.385 (inactive) | 2 (inactive) | 0.623 (inactive) | -0.404 | -1.69 (inactive) | -0.245 (inactive) | -3.56 | 0.843 | 0.614 | -1.01 | -2.39 | -1.99 | 1.14 | -0.0731 (inactive) | 0.118 | -0.23 | 0.619 (inactive) |
| C=CCC(OC(C)=O)[C@@H]1[C@@H](N(Cc2cccc3ccccc23)C(=O)c2cccc3ccccc23)c2cc(OCCCO)ccc2N1C(=O)c1ccc2ccccc2n1 (stereo not given in full) | -0.773 (inactive) | 0.0622 | 1.1 (inactive) | 0.613 (inactive) | -0.249 (inactive) | 0.532 (inactive) | 0.443 | -0.62 (inactive) | -0.419 (inactive) | -2.42 | -0.7 | 0.161 | -0.571 | -0.399 | -0.128 | 0.978 | -1.2 (inactive) | -0.133 | 0.248 | 0.0076 (inactive) |
| COc1c(C)cc(-c2cc3c(c(-c4ccc(Oc5ccccc5)cc4)n2)[Si](C(C)C)(C(C)C)OC3)cc1C | -1.42 (inactive) | 0.13 | 0.219 (inactive) | 0.603 (inactive) | 0.392 (inactive) | 0.63 (inactive) | -0.817 | -0.445 (inactive) | 0.722 (inactive) | -0.958 | -0.342 | -0.616 | 0.285 | -0.66 | -0.11 | -1.3 | -0.528 (inactive) | 0.103 | 0.0963 | 0.624 (inactive) |
| O=C(CS)NCCCCCCNC(=O)[C@@H]1C[C@@H]2C(=O)N3CCC[C@H]3C(=O)N2[C@@H]1c1ccc(O)cc1 | 0.113 (inactive) | -0.55 | 4.95 (inactive) | 0.471 (inactive) | 2.2 (inactive) | 0.252 (inactive) | -0.574 | 0.489 (inactive) | -1.38 (inactive) | -0.141 | -1.09 | 0.519 | -0.507 | 0.16 | 0.412 | -1.57 | -0.124 (inactive) | 0.653 | 0.0659 | -0.331 (inactive) |
| O=C1C2C=CC(C(O)c3ccc(B(O)O)cc3)N(Nc3ccccc3)C2C(=O)N1c1ccccc1 (stereo not given) | -1.52 (inactive) | 0.0315 | 1.07 (inactive) | -0.447 (inactive) | 0.977 (inactive) | -0.447 (inactive) | 0.64 | -3.57 (inactive) | -5.02 (inactive) | -7.63 | -1.52 | -0.305 | -1.38 | -1.74 | -2.12 | -2.75 | -0.654 (inactive) | -0.162 | -0.613 | -0.742 (inactive) |
| CC(=O)NCCCC[C@@H]1NC(=O)[C@H]2C[C@@H](C(=O)NCCCCCC[N+](C)(C)C)[C@@H](c3cccc(OCCO)c3)N2C1=O | 1.52 (inactive) | 0.147 | 2.86 (inactive) | -1.48 (inactive) | 0.657 (inactive) | -2.25 (inactive) | 0.778 | -0.329 (inactive) | 0.383 (inactive) | -0.465 | -0.144 | 1.14 | -0.827 | 0.385 | -0.418 | -1.44 | 0.326 (inactive) | -0.135 | -0.872 | 0.925 (inactive) |
| COCCOC(=O)N1C(=O)[C@@]2(c3cc(C#CCC(C(=O)OC)C(=O)OC)ccc31)[C@H](c1ccccc1OCCO)N1[C@H](c3ccccc3)[C@H](c3ccccc3)OC(=O)[C@H]1[C@@H]2C(=O)N1CCc2cc(OC)c(OC)cc2C1 | 2.09 (inactive) | 0.438 | 1.87 (inactive) | -0.226 (inactive) | -0.23 (inactive) | -0.466 (inactive) | 0.61 | 1.26 (inactive) | 1.56 (inactive) | 0.631 | 0.178 | 1.76 | -0.821 | -0.906 | -0.756 | -0.0323 | 2.21 (inactive) | -0.833 | -0.702 | 1.34 (inactive) |
| O=c1cccc(C=Cc2ccccc2)o1 | 0.465 (inactive) | -0.29 | 2.92 (inactive) | 0.88 (inactive) | 0.488 (inactive) | 0.931 (inactive) | -0.39 | 0.165 (inactive) | -0.562 (inactive) | -0.0341 | -0.523 | -0.601 | 0.645 | -0.571 | -0.743 | 0.053 | 0.355 (inactive) | 0.629 | -0.969 | 0.261 (inactive) |
